Experimental data reported in PubChem BioAssay.
Several values for one entry are separate records, joined by “and”; a condition that tells them apart may be missing. Equal values may be shown once. Activity calls are given as the source filed them. Unless noted, how the calls were made is not given here.

Legend:
[1] = compound effects on lung adenocarcinoma cell viability – A549, calcein-AM fluorescence, 48 h, basal, profiling panel (AID 1162); details: higher = more signal; further: test concentration not given here
[2] = compound effects on differentiated 3T3-L1 adipocyte viability – cell-based, 3T3-L1 adipocytes, calcein-AM fluorescence, 48 h, basal, profiling panel (AID 1163); details: 3T3-L1 adipocytes viability, higher = more signal; further: test concentration not given here
[3] = compound effects on hepatocellular carcinoma cell viability – HepG2, calcein-AM fluorescence, 48 h, basal, profiling panel (AID 1164); details: higher = more signal; further: test concentration not given here
[4] = compound effects on multiple myeloma cell viability – MM1S, calcein-AM fluorescence, 48 h, basal, profiling panel (AID 1165); details: higher = more signal;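 further: viability of MM1S multiple myeloma cells under basal unstimulated conditions; test concentration not given here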
[5] = calcein-AM signal in unstimulated myeloma cells – cell-based, calcein-AM fluorescence, 48 h, PK04 Diversity Set, profiling panel (AID 1166); details: RPMI8226 myeloma viability, higher = more signal;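 further: cells grown under basal conditions without added stimulus; test concentration not given here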
[6] = JC-1 mitochondrial signal, unstimulated HepG2 cells – cell-based, JC-1 fluorescence, 24 h, 100 nL compound, profiling panel (AID 1167); details: HepG2 mitochondrial potential, higher = more signal; further: test concentration not given here
[7] = JC-1 mitochondrial signal, unstimulated adipocytes – cell-based, JC-1 fluorescence, 3T3-L1 adipocytes, 24 h, 100 nL compound, profiling panel (AID 1168); details: JC-1 mitochondrial fluorescence, higher = more signal, called active from +8 up or from −8 down; further: test concentration not given here
[8] = JC-1 mitochondrial signal, unstimulated myeloma cells – cell-based, JC-1 fluorescence, RPMI8226, 24 h, 100 nL compound, profiling panel (AID 1169); details: JC-1 mitochondrial potential fluorescence, higher = more signal; further: test concentration not given here
[9] = JC-1 mitochondrial signal, unstimulated MM1S myeloma – cell-based, JC-1 fluorescence, 24 h, 100 nL compound, profiling panel (AID 1170); details: MM1S mitochondrial potential, higher = more signal; further: test concentration not given here
[10] = resazurin metabolic signal in A549 cells – cell-based, resazurin fluorescence, 24 h, PK04 Diversity Set, profiling panel (AID 1171); details: A549 viability, higher = more signal, called active from +8 up or from −8 down; further: test concentration not given here
[11] = resazurin metabolic signal in HepG2 cells – cell-based, resazurin fluorescence, 24 h, PK04 Diversity Set, profiling panel (AID 1172); details: HepG2 viability, higher = more signal; further: test concentration not given here
[12] = budding yeast growth changes without added modifier – OD600, strain BY4716, 24 h, basal condition, primary screen (AID 1173); details: S. cerevisiae BY4716 growth, OD600, 24 h; higher = more signal, called active from +8 up or from −8 down
[13] = viability profiling in MM1S myeloma cells – cell-based, resazurin fluorescence, basal, 24 h, PK04 Diversity Set, profiling panel (AID 1174); details: higher = more signal, called active from +8 up or from −8 down; further: test concentration not given here
[14] = biological target: Dihydroorotate dehydrogenase (quinone), mitochondrial (Plasmodium falciparum (isolate 3D7)) (UniProt Q08210); test: inhibition of P. falciparum DHODH – biochemical, C-terminal His tag, absorbance 600 nm, primary screen (AID 1175); details: PfDHODH enzyme, DCIP absorbance 600 nm; higher = more signal, called active from +8 up or from −8 down;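 further: recombinant parasite enzyme with a five histidine tag at its C terminus; test concentration not given here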
[15] = inhibition of PAO1 biofilm formation – strain PAO1, LB-PBS medium, absorbance 600 nm, primary screen (AID 1176); further: test concentration not given here; details: P. aeruginosa PAO1 growth/biofilm, A600, 12 h; higher = more signal
[16] = growth modulation of vineyard yeast isolate – strain RM11-1a, OD600, basal, 24 h, primary screen (AID 1177);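 further: cultures grown under basal conditions with no added stressor; test concentration not given here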; details: S. cerevisiae RM11-1a growth, OD600, 24 h; higher = more signal, called active from +8 up or from −8 down
[17] = growth of efflux-deficient E. coli DRC39 – strain DRC39, OD650, 24 h, E. coli filamentation inducers, primary screen (AID 1178);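 further: growth measured as culture turbidity by optical density at 650 nm; test concentration not given here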; details: E. coli DRC39 acrAB, higher = more signal, called active from +8 up or from −8 down
[18] = growth of efflux-deficient E. coli DRC39 – strain DRC39, OD650, 48 h, E. coli filamentation inducers, primary screen (AID 1179);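 further: screen aims at cell division blockers that make cells filament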; details: E. coli DRC39 delta-acrAB growth, higher = more signal, called active from +8 up or from −8 down
[19] = viability profiling in RPMI8226 myeloma cells – cell-based, resazurin fluorescence, basal, 24 h, PK04 Diversity Set, profiling panel (AID 1180); details: higher = more signal;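 further: RPMI8826 multiple myeloma cell line at 5000 cells per well; test concentration not given here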
[20] = biological target: E3 ubiquitin-protein ligase XIAP (Homo sapiens) (UniProt P98170); test: small molecules binding XIAP protein – biophysical, small-molecule microarray, fluorescence 635 nm, primary screen (AID 1181); details: higher = more signal;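 further: score merges 667 nm emission and signal to noise over triplicate slides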
E3 ubiquitin-protein ligase XIAP (Homo sapiens), sequence (P98170 whole entry, looked up): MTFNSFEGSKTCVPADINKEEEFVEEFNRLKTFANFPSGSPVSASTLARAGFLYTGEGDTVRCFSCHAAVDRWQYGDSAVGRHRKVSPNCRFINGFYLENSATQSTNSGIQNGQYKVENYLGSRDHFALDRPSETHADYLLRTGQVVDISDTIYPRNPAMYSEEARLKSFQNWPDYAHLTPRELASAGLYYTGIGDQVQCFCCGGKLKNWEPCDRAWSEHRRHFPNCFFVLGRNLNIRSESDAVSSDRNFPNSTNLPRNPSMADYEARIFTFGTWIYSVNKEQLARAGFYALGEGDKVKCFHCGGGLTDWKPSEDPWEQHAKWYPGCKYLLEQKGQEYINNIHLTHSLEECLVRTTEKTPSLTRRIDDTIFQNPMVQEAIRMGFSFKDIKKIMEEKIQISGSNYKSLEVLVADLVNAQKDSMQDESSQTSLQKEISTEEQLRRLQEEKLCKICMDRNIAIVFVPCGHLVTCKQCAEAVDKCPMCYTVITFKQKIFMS

Dihydroorotate dehydrogenase (quinone), mitochondrial (Plasmodium falciparum (isolate 3D7)), sequence (Q08210 whole entry, looked up): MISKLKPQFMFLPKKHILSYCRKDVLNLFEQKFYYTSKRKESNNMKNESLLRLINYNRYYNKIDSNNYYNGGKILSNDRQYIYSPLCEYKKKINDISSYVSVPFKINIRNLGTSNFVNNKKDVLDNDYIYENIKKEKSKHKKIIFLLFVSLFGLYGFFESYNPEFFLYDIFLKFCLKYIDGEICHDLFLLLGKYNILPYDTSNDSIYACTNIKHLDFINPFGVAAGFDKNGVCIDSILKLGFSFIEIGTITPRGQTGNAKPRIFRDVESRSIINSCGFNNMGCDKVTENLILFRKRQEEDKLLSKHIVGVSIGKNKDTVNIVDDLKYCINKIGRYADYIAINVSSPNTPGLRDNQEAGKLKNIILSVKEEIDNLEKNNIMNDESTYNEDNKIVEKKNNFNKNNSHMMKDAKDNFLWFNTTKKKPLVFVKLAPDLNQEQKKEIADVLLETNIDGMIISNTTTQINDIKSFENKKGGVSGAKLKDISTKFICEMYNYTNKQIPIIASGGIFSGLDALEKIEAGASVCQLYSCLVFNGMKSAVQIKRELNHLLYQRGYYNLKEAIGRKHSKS

## CO[C@H]1COC(=O)[C@H](C)NC(=O)CC=C[C@@H](C)[C@H](OC)COC(=O)CC=C[C@@H]1C
[1]
  z-score: 1.51
[2]
  z-score: 0.459
[3]
  z-score: 0.235
[4]
  z-score: 0.0144
[5]
  z-score: 0.417
[6]
  z-score: 0.573
[7]
  z-score: 0.156 (inactive)
[8]
  z-score: 0.56
[9]
  z-score: 1.04
[10]
  z-score: 0.74 (inactive)
[11]
  z-score: 0.322
[12]
  z-score: 0.278 (inactive)
[13]
  z-score: 0.845 (inactive)
[14]
  composite z-score: 0.804 (inactive)
[15]
  z-score: -0.519 (inactive)
[16]
  z-score: 1.18 (inactive)
[17]
  z-score: 0.901 (inactive)
[18]
  z-score: -0.959 (inactive)
[19]
  z-score: 0.636
[20]
  composite z-score: 0.234

## CO[C@H]1COC(=O)CC=C[C@@H](C)COC(=O)[C@H](CCSC)NC(=O)CC=C[C@@H]1C
[1]
  z-score: -0.875 and -0.577
[2]
  z-score: 0.584 and 0.153
[3]
  z-score: -0.442 and 0.338
[4]
  z-score: 0.0739 and -0.242
[5]
  z-score: -0.858 and 0.708
[6]
  z-score: 0.755 and 0.535
[7]
  z-score: -0.153 (inactive) and 0.157 (inactive)
[8]
  z-score: -0.688 and 0.358
[9]
  z-score: 0.588 and 1.85
[10]
  z-score: -0.8 (inactive) and 0.705 (inactive)
[11]
  z-score: -0.591 and 0.597
[12]
  z-score: -0.92 (inactive) and -2.28 (inactive)
[13]
  z-score: -0.473 (inactive) and 1.67 (inactive)
[14]
  composite z-score: 0.177 (inactive) and 0.0636 (inactive)
[15]
  z-score: 0.0821 (inactive)
[16]
  z-score: -0.177 (inactive) and -0.642 (inactive)
[17]
  z-score: 0.277 (inactive) and 0.719 (inactive)
[18]
  z-score: -1.27 (inactive) and 0.0985 (inactive)
[19]
  z-score: -0.0162 and 1
[20]
  composite z-score: 0.266 and 0.0623

## C=CCN(CCCCC)C(=O)C1N(CCOCCO)C(=O)C2C(C(=O)O)C3C=CC21O3 (stereo not given)
[1]
  z-score: -0.178 and -0.126
[2]
  z-score: 0.21 and -0.603
[3]
  z-score: -0.499 and -0.87
[4]
  z-score: 0.226 and 1.03
[5]
  z-score: -0.361 and 0.133
[6]
  z-score: -0.562 and -0.928
[7]
  z-score: -0.279 (inactive) and -0.227 (inactive)
[8]
  z-score: 0.252 and 0.715
[9]
  z-score: 0.377 and 0.103
[10]
  z-score: -0.529 (inactive) and -1.03 (inactive)
[11]
  z-score: -0.541 and -0.785
[12]
  z-score: 0.709 (inactive) and 1.12 (inactive)
[13]
  z-score: -0.885 (inactive) and -1.41 (inactive)
[14]
  composite z-score: 1.39 (inactive) and -0.109 (inactive)
[15]
  z-score: -0.553 (inactive) and -0.469 (inactive)
[16]
  z-score: 0.892 (inactive) and 0.451 (inactive)
[17]
  z-score: -0.649 (inactive) and -0.537 (inactive)
[18]
  z-score: -0.496 (inactive) and -0.506 (inactive)
[19]
  z-score: -0.724 and -0.899
[20]
  composite z-score: -0.113 and -0.124

## C=C[C@@H](C)[C@H](O)c1ccc(O)c2ccccc12
[1]
  z-score: -0.529 and -0.709
[2]
  z-score: -0.134 and 0.136
[3]
  z-score: -0.988 and -0.789
[4]
  z-score: -2.66 and -2.63
[5]
  z-score: -0.808 and -0.695
[6]
  z-score: -1.66 and -1.91
[7]
  z-score: -1.42 (inactive) and -0.865 (inactive)
[8]
  z-score: -0.333 and -0.269
[9]
  z-score: -0.52 and 0.331
[10]
  z-score: -0.28 (inactive) and -0.0127 (inactive)
[11]
  z-score: 0.127 and 0.0729
[12]
  z-score: -8.76 (active) and -8.55 (active)
[13]
  z-score: -0.683 (inactive) and -0.737 (inactive)
[14]
  composite z-score: -0.94 (inactive) and -0.709 (inactive)
[15]
  z-score: 0.483 (inactive) and 0.79 (inactive)
[16]
  z-score: -0.638 (inactive) and -0.599 (inactive)
[17]
  z-score: 0.479 (inactive) and 0.435 (inactive)
[18]
  z-score: 0.008 (inactive) and 0.189 (inactive)
[19]
  z-score: -0.861 and -0.602
[20]
  composite z-score: -0.0893 and 0.0773
